The assay in a line: chemical genetic growth profiling, strain panel (AID 1159580).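 Further: tested at 20 µM; growth read once vehicle control cultures reached saturation at 30 °C; 1 = growth at the plate median or of vehicle wells; lower values mean less growth of the strain.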 The note with it: S. cerevisiae deletion strains, growth OD.

About 2,000 (36%) of roughly 5,500 compounds were called active. Not shown: some 18% with an inconclusive outcome. This is one part of the list. Unmarked numbers belong to inactive results. No stated cut-off is given here; in the data, active means normalized growth mostly below about 0.91 (no sharp cut-off); inconclusive means no clear call, values can overlap the other calls; inactive means mostly above about 0.92.

For `CC1c2cccc(O)c2C(O)=C2C(=O)C3(O)C(O)=C(C(N)=O)C(=O)C(N(C)C)C3C(O)C21` (centres undefined), the normalized growth (locus YAL040C, strain CLN3, active compounds read low) was 0.944; the normalized growth (locus YCL061C, strain MRC1 (second series), active compounds read low) is 0.966; the normalized growth (locus YDR150W, strain NUM1, active compounds read low) was 0.983; the normalized growth (locus YDR363W, strain ESC2, active compounds read low) is 0.936; the normalized growth (locus YER002W, strain NOP16, active compounds read low) is 0.989; the normalized growth (locus YGR229C, strain SMI1, active compounds read low) is 0.835 (active). In addition, the normalized growth runs as follows: (locus YJR075W, strain HOC1, active compounds read low) 0.971; (locus YMR263W, strain SAP30, active compounds read low) 0.986; (locus YNL153C, strain GIM3, active compounds read low) 0.891; (locus YNL175C, strain NOP13, active compounds read low) 0.993; (locus YNL197C, strain WHI3, active compounds read low) 1.02; (locus YNL224C, strain SQS1, active compounds read low) 0.989. Besides, the normalized growth was 0.977 (locus YOR083W, strain WHI5 (second series), active compounds read low) and 0.974 (locus YPL241C, strain CIN2, active compounds read low).

Source of the values: PubChem BioAssay AID1159580 (chemical genetic matrix, 2015).
